Reference: PubChem BioAssay AID651650 (Sanford-Burnham Center for Chemical Genomics, 2012)

The compounds below were run against Neuropilin-1 (Homo sapiens) (UniProt O14786) (assay: NRP-1 b1b2 CendR peptide binding inhibitors, dose response, biochemical, FP and AlphaScreen panel (AID 651650)). Conditions: NRP-1 b1b2 / RPARPAR peptide binding, FP or AlphaScreen; run 1, at 100 µM (top of the series).
Sequence of Neuropilin-1 (Homo sapiens) (O14786 whole entry, looked up): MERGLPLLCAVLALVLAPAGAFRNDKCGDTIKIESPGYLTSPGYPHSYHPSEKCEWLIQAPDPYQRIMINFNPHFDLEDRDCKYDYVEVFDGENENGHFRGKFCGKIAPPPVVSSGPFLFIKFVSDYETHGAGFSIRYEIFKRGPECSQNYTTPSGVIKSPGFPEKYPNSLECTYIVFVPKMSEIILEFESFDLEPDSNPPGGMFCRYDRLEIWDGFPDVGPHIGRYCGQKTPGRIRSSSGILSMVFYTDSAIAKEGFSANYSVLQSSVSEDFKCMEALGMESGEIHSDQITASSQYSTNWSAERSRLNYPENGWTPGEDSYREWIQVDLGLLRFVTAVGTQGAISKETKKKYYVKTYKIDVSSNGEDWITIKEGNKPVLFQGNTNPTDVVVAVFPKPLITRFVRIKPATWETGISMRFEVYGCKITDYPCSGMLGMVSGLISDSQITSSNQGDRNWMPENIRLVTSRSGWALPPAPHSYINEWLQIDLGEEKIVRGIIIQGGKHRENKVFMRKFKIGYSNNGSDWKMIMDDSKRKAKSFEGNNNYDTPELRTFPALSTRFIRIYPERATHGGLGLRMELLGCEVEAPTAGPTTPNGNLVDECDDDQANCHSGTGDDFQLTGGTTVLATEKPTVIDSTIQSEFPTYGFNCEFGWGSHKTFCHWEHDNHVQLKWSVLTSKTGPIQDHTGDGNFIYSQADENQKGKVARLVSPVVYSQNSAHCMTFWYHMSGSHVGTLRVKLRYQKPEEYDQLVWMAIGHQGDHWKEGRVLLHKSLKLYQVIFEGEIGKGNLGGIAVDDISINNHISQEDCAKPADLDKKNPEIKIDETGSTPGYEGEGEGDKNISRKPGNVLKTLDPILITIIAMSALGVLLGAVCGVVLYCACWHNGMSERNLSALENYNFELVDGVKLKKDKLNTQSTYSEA

| Structure (SMILES) | inhibition [%] |
| --- | --- |
| COc1ccc(-c2[nH]ncc2CN(C)CCc2c(C)n[nH]c2C)c(F)c1 | -14.2 |
| CCOC(=O)c1ccc2[nH]c(C)c(C)c2c1 | -0.673 |
| Cc1ccc(NC(=O)COc2ncnc3c(Cl)cc(Cl)cc23)cc1[N+](=O)[O-] | -2.85 |
| COc1ccc(OCC(=O)O/N=C(\N)Cc2ccc(Cl)cc2Cl)cc1 | 61.1 |
| CC(C)Cc1ccc(C(C)C(=O)Nc2ccc(O)cc2)cc1 (stereo unspecified) | 34.6 |
| Clc1nc(-c2ccccn2)nc2scc(-c3ccccc3)c12 | 7.99 |
| O=C(Cn1ccc(NC(=O)OCc2ccccc2)nc1=O)NCCCn1ccnc1 | 48.6 |
| O=S1(=O)CCOC[C@H](Cc2ccccc2)N1Cc1ccccc1F | 46.5 |
| CCOC(=O)CNc1ccc2c(c1)OCO2 | 82.2 |
| O=[N+]([O-])c1ccc(-n2nnnc2CN2CCCCC2)cc1 | 22.7 |
| CC(O)(c1cccnc1)c1nc(/C=C/c2ccccc2)cs1 (stereo unspecified) | 42.6 |
| COc1ccc(NC(=O)CN(C)CC(=O)Nc2cccc(F)c2)cc1Cl | 71.1 |
| O=C1CCC/C=C\C[C@@H](CC(=O)N(CCO)Cc2ccccc2)C(=O)N2CCC[C@H]2CO1 | -2.11 |
| O=C(NCc1ccccc1)c1cccc(S(=O)(=O)N2CCCCC2)c1 | 61.2 |
| CCn1cc(C(=O)N2CCN(C(=O)c3ccco3)CC2)c2cc(OC)c(OC)cc2c1=O | 77.9 |
| C=CCC1(CC=C)CCCN1C(=O)c1cc(COc2cccc(OC)c2)on1 | 39.2 |
| CCOC(=O)c1ccc(NC(=O)CN2CCc3ccccc3C2)cc1 | 1.94 |
| O=c1[nH]c(Nc2ccccn2)cc2ccccc12 | 81.1 |
| CCC1=C(OC(=O)N(CC)CC)N2C(=O)OC(=NCC(=O)OC)[C@]2(Cc2ccccc2)[C@H]2C1=CC[C@H]1C(=O)N(CC(=O)OC)C(=O)[C@H]12 | 70.2 |
| Cc1csc(NC(C)c2nc3cc(C(F)(F)F)ccc3n2CCOCCO)n1 (stereo unspecified) | 20 |
| O=C(O)c1ccccc1CSc1ccccn1 | 101 |
